TGFb inhibitor – blocks TGF-b signaling; HepG2 CAGA-GFP TGF-b/SMAD3 reporter, GFP fluorescence, 18 h; TGF-beta stimulated, 500 pg/mL final; Potency, µM (doses to about 46.1 µM), for the others: at the top dose activity, negative = inhibition, actives largely listed as inhibitors; 1.2% of 410,000 active; AID 588855; also: potency is read from the fitted curve at half-maximal effect; % is scaled to controls: 0 for no effect and ±100 for the full control effect; nearly all actives have a fitted effect of over 65% in size
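Read-out: total well GFP (ex488/em500-530) summed from mean per-cell fluorescence. Cells: HEPG2 CAGA-GFP, 1% FBS DMEM, 18 h at 37 degrees C with 500 pg/mL final TGF-beta. Unstimulated wells served as the full-inhibition control; stimulated DMSO wells = 0%.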
HepG2 tox – HepG2 cytotoxicity, counter-screen for TGF-b inhibitors; HepG2 CAGA-GFP viability, ATP luminescence, 18 h; Potency, µM (series often up to 46.1 µM), inactives show at the top dose activity change, negative = cytotoxicity, hits mostly cytotoxic; 0.76% of 410,000 active; also: potency is read from the fitted curve at half-maximal effect
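HepG2 CAGA-GFP cells (1000/well, DMEM with 1% FBS) received compound, then TGF-beta at 500 pg/mL final, and were incubated 18 hours at 37 degrees C. Viability was read by CellTiter-Glo luminescence. Media-only wells were set as complete cell-killing and DMSO as no toxicity.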
ASM inhibitor – inhibitors of human secretory acid sphingomyelinase; Potency, µM (series often up to 57.5 µM), for the others: at the top dose activity change, negative = inhibition, usual class: inhibitors; P17405; 0.006% of 340,000 active; placental ASM, HMU-PC fluorogenic substrate, 60 min; also: potency is read from the fitted curve at half-maximal effect
Target sequence (P17405 47-631 limits assumed): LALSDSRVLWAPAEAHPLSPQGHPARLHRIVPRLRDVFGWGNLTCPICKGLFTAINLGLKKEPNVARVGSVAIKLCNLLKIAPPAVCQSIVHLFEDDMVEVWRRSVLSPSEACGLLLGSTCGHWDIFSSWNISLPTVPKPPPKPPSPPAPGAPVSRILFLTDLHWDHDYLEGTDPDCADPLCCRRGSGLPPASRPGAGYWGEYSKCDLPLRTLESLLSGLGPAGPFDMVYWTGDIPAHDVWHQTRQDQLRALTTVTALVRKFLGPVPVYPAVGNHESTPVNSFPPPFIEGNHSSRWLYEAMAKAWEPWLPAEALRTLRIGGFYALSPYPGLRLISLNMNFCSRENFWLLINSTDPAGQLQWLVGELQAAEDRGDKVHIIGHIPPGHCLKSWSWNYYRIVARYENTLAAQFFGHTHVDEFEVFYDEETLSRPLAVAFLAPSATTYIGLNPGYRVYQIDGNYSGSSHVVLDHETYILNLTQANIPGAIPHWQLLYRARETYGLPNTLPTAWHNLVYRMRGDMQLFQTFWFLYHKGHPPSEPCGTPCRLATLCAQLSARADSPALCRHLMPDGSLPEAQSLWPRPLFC
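HMU-PC0 cleavage (9 uM final) by human placental ASM, 60 min at 37 °C following 10 min compound exposure at RT; stopped at pH 10, fluorescence Ex 386/Em 447 nm.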
TDP1 cell noCPT – qHTS for Inhibitors of human tyrosyl-DNA phosphodiesterase 1 (TDP1): qHTS in cells in absence of CPT | DT40 Tdp1-/- hTDP1 cells, no CPT, ATP luminescence, 48 h | Potency, µM (highest dose often 46.2 µM), without a hit: at the top dose activity change, negative = growth inhibition, hits mostly inhibitors | 15% of 420,000 active | AID 686978, 2013; also: potency is read from the fitted curve at half-maximal effect; % is scaled to controls: 0 for no effect and ±100 for the full control effect; nearly all actives have a fitted effect of over 55% in size
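Cells were dispensed at 400 per well, compounds added by pin tool, plates incubated ≥48 hr at 37 °C, then CellTiter-Glo added for 30 min at room temperature before luminescence reading. Line: DT40 Tdp1-/- complemented with hTDP1; camptothecin omitted.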
IL1B secr inh – inhibitors of inflammasome signaling (IL-1 beta secretion). THP-1 LPS/ATP IL-1B secretion, AlphaLISA, 16 h; active compounds read low. activity change, % at 57.5 µM. 4.7% of 360,000 active. AID 743279; in the data active = activity change below about -50%; inconclusive = mostly about -30% to -49%; also: % is scaled to controls: 0 for no effect and ±100 for the full control effect
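THP-1 cells pretreated 1 hr with compounds (up to 57.5 uM final), then stimulated with LPS (250 ng/mL final) plus ATP (1.25 mM final); secreted IL-1B measured by AlphaLISA after 16 hr, decreased signal indicating inhibition.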
TDP1 cell CPT – DT40-hTDP1 cell growth loss with CPT | chicken DT40 Tdp1-/-;hTDP1 cells + 20 nM CPT, ATP luminescence, 48 h | Potency, µM (top dose mostly 46.2 µM), for the others: at the highest dose activity change, negative = growth inhibition, usual class: inhibitors | 12% of 420,000 active; also: potency is read from the fitted curve at half-maximal effect; % is scaled to controls: 0 for no effect and ±100 for the full control effect; nearly all actives have a fitted effect of over 55% in size
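Cell growth measured by CellTiter-Glo luminescence after a minimum 48 h, 37 C compound exposure with 20 nM CPT in Tdp1-knockout DT40 cells stably expressing hTDP1, seeded 400/well; qHTS titration format.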
Active calls of the source: *; i = inactive; u = inconclusive; x = not tested or not shown; [ ] = dose if it differs, or a comment. Most compounds without a hit are left out; they make up all but 19% or so of the library. Unless noted, calls follow the shape of the dose curve; as a rule, active = well fitted curve in the direction sought with a large enough effect; inconclusive = small, poorly fitted or top-dose-only effect, or another doubt; inactive = no such curve, though single readings can be large; an effect the other way counts as inactive or inconclusive.

SMILES	TGFb inhibitor	HepG2 tox	ASM inhibitor	TDP1 cell noCPT	IL1B secr inh	TDP1 cell CPT
CCOC(=O)c1ccc(NC(=O)c2c(NCc3cc(OC)c(OC)cc3OC)sc3c2CCCC3)cc1	0%	-26%	x	u	x	23µM*
COc1cccc(CN2CCC(n3nccc3NC(=O)CCCc3ccccc3)CC2)c1	u	-34%	3%	u	-8	u
COC(=O)[C@@]1(Cc2ccc(F)cc2)[C@H]2c3cc(C(=O)N(C)C)n(Cc4ccc(C)o4)c3C[C@H]2CN1C(=O)c1ccccc1	x	x	x	21µM*	-24	16µM*
COC(=O)c1ccccc1-c1cc(C)cc2c1OC(CNC(=O)c1cnc(C)cn1)C2 (stereo unspecified)	x	x	x	18µM*	x	-12%[9.04 µM]
Cc1cnc(NC(=O)Cc2ccc(S(=O)(=O)N3CCOCC3)s2)s1	-26%	-6%	5%	u	12	3%
Cc1c(C(=O)Nc2ccc(F)cc2)c2ccccn2c1CCc1ccncc1	-21%	0%	i	u	-52*	u
COC(=O)c1[nH]c2cc(OC)c(OC)cc2c1NC(=O)c1cccc(OC)c1	20%	8%	-17%	21µM*	u	u
COc1cc(/C=N/NC(=O)C(=O)/C=C2\NC3(CCCC3)Cc3ccccc32)ccc1O	-10%	-2%	-17%	u	-12	u
N#Cc1ccc(CN2CC3(CCN(C(=O)c4cc(C(F)(F)F)cc(C(F)(F)F)c4)CC3)C2)cc1	x	x	x	10µM*	x	21µM*
CCc1cc(=O)oc2c(C)c(O[C@@H]3O[C@H](CO)[C@@H](O)[C@H](O)[C@H]3O)ccc12	5%	0%	3%	10µM*	10	3%
Cc1cc(C)nc(NC(=O)c2cccs2)c1	-6%	-2%	2%	-9%	16	-16%
C/C(=N\NC(=O)Cn1nc(C)c([N+](=O)[O-])c1C)c1ccco1	12%	-8%	7%	-7%	-6	3%
Cc1ccc2c(CC(=O)NNC(=O)c3ccccc3O)coc2c1	-10%	-21%	8%	26µM*	93	u
OCCNc1nc(Nc2ccc(Br)cc2)nc2ccccc12	u	2%	-1%	6.5µM*	-101*	5.8µM*
CC(C(=O)NC(C)(C)C)N(Cc1cccs1)C(=O)CCN1CCc2ccccc21 (stereo unspecified)	-13%	-2%	-1%	u	20	23µM*
Cc1cccc(-n2nc(C)c(C(=O)Nc3cc(C)ccc3C)c2-n2cccc2)c1	-15%	-54%	x	u	x	u
O=C(Nc1ccccc1)c1ccc2c(c1)CCN2S(=O)(=O)c1ccccc1	-17%	-32%	-14%	u	-22	u
CN(C(=O)c1ccc(NC(=O)Cc2ccc(NC(=O)C3CCCN(C(=O)C4CCCCC4)C3)cc2)cc1)C1CCCC1 (stereo unspecified)	u	-7%	-1%	u	20	u
CCC(C)(C)c1nnc(NC(=O)C2CCN(C(=O)c3ccco3)CC2)s1	16%	-5%	1%	u	25	21µM*
COc1ccc(C(C(=O)NCC2CCCO2)N(C(=O)c2snc(C(N)=O)c2N)c2ccccc2)cc1OC (stereo unspecified)	2%	7%	i	-20%	3	-8%
CN1CCN(c2ccc(CNS(=O)(=O)Cc3cccc(C(F)(F)F)c3)cc2)CC1	u	-54%	-1%	3.7µM*	0	6.5µM*
S=C(NCCCN1CCN(CCCNC(=S)NC2CCCCC2)CC1)NC1CCCCC1	26%	7%	2%	15µM*	-15	15µM*
O=C(NC1CC2CCC(C1)N2Cc1nnnn1Cc1ccco1)NC12CC3CC(CC(C3)C1)C2 (stereo unspecified)	u	-27%	-2%	18µM*	31	21µM*
COc1ccccc1NC(=O)c1sc2nc(C)c(C(=O)Nc3ccc(C)cc3C)c(-c3ccco3)c2c1N	0%	12%	x	u	x	u
C=CCc1c(C)nc2cc(-c3ccc(C)cc3)[nH]n2c1=O	4%	2%	-5%	u	10	u
CCC(C)NC(=O)c1ccc2c(c1)N(Cc1ccccc1)C(=O)CS2 (stereo unspecified)	5%	-8%	2%	u	-7	u

Screening results from PubChem BioAssay.
